# Measurements reported in PubChem BioAssay AID624117 (National Center for Advancing Translational Sciences (NCATS), 2012).
# Records with an inconclusive call do not appear. The source made the active and inactive calls. Calls follow the shape of the dose curve; as a rule, active = well fitted curve in the direction sought with a large enough effect; inconclusive = small, poorly fitted or top-dose-only effect, or another doubt; inactive = no such curve, though single readings can be large or run the other way.
# Experiment: qHTS Assay for Rab9 Promoter Activators: Hit Validation Using Renilla Luciferase Read-Out; also: % of control where 0% means no effect
# Settings: Huh7 NPC1 promoter Renilla luciferase reporter, 24 h; series mostly up to 76.9 µM; activation (negative = inhibition): at the top concentration
# Excerpt: Niemann Pick Type C (NPC) is a rare neurodegenerative lipidosis that is characterized by lipid storage in the endosomal/lysosomal system. Treatment modalities for this devastating disease are currently non-existent due to the severe obstacles associated with accessing the central nervous system with proteins or genes. The majority of mutations causing NPC disease are missense mutations that are distributed throughout the length of the NPC1 protein, with the most prevalent being the I1061T allele. Although NPC1 mutant proteins may be functional, they are typically trapped in the ER due to misfolding. […] We have developed and optimized a cell based renilla luciferase reporter assay in 1536 well format for the identification of up-regulators of the mutant NPC1 promoter. This assay presents data on the validation of hits from the primary screen, which used a firefly luciferase read-out. NIH Chemical Genomics Center [NCGC] NIH Molecular Libraries Probe Production centers Network [MLPCN] MLPCN Grant: MH089375 Assay Submitter (PI): Yiannis A. Ioannou
# Huh7 cells stably expressing NPC promoter-luciferase will be seeded at 1,500 cells/well in 5 uL in 1,536-well white opaque plates with 23 nL/well of compound in DMSO solution. The assay plates will be incubated at 37 deg C for 24 hours, after which 3 uL/well BriteLite plus luciferase detection reagent mixture (Perkin Elmer) will be added. Luminescence signal will be measured in a ViewLux plate reader (Perkin Elmer) after a 10 minute incubation at the room temperature.
row,SMILES,activation (negative = inhibition)
1,CCC(=NCc1cccnc1)c1c(O)n(-c2ccccc2)c(=O)[nH]c1=O,-4.03% (inactive)
2,Cc1cccn2c(NCC3CCCO3)c(C(C)C)nc12 (stereo not given),3.86% (inactive)
3,COc1cccc(CCNCc2ccc(SC)cc2)c1,5.03% (inactive)
4,CN1CCc2cc3c(c4c2C1Cc1ccccc1-4)OCO3 (stereo not given),-31.1% (inactive)
5,O=C1c2ccccc2C(=O)N1Cc1nc2ccccc2c(=O)n1-c1cccnc1,2.07% (inactive)
